For 24 compounds, GFP response vs DMSO results are on record in PubChem BioAssay AID2029 (NMMLSC, 2009).

Screen size: about 320,000 compounds; about 210 (0.066%) were called active.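 The calls were made as follows: active = GFP response relative to DMSO above a set limit, near the screen mean plus 3 SD (cut at about 150% in these data); inconclusive = Fewer than 70 cells measured for a yeast strain; inactive = the rest.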 Many of the other results were omitted from the sample, so actives are more common in it than they were.

This assay in a line: TOR pathway RTG branch CIT2 reporter changes – S. cerevisiae, GFP fusion, multiplex flow cytometry, MLPCN library, primary screen (AID 2029).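 Also: ratio of well median GFP fluorescence to mean of DMSO wells on the plate.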 The settings on record: S. cerevisiae CIT2-GFP strain, 3 h, at 10 µM, active compounds read high, 100 means same as DMSO wells. (In flow cytometry, cells or beads pass a laser one at a time.)
For `CCOC(=O)Cn1c(=O)oc2cc(S(=O)(=O)N(C)Cc3ccco3)ccc21`, the GFP response vs DMSO is 96.1% (inactive).

As for `Cc1cc(C)cc(NS(=O)(=O)Cc2ccccc2)c1`, the GFP response vs DMSO was 103% (inactive).

Regarding `COCCNC(=O)CN(Cc1ccco1)C(=O)CCC(=O)Nc1nccs1`, the GFP response vs DMSO is 105% (inactive).

For the compound `CC1(C)CC(=O)C=C(N2CCOCC2)C1`, the GFP response vs DMSO is 93.2% (inactive).

With `CCC(C)(C)C1CCC(=NNC(=O)c2ccc(Br)o2)CC1` (centres undefined), the GFP response vs DMSO was 97.7% (inactive).

For `CNc1nc(SC)nc(N(C#N)CC(=O)OC)n1`, the GFP response vs DMSO is 104% (inactive).

With `Cc1c(NC(=O)CSCc2ccccc2)cccc1C(=O)O`, the GFP response vs DMSO is 106% (inactive).

With `COCCCNC(=O)[C@H]1N2C(=O)c3ccccc3C2SC1(C)C` (some centres undefined), the GFP response vs DMSO is 112% (inactive).

As to `O=C(N/C(=C\c1ccc(O)cc1)C(=O)N1CCCCC1)c1ccccc1`, the GFP response vs DMSO is 108% (inactive).

Consider `CC1CCC(C(C)C)C(=O)/C1=C\c1ccc(NC(=O)CCC(=O)O)cc1` (centres undefined), for which the GFP response vs DMSO was 103% (inactive).

For the compound `O=C1Nc2cc(Cl)c(Cl)cc2N(O)N1c1cc(Cl)cc(Cl)c1`, the GFP response vs DMSO is 97.6% (inactive).

On to `CCN1/C(=C/c2ccc3ccc(C)cc3[n+]2CC)Sc2ccccc21`, for which the GFP response vs DMSO was 337% [may fluoresce green] (active).

Regarding `Cc1cc2cc3c(N)[nH]nc3nc2cc1C`, the GFP response vs DMSO was 113% (inactive).

In the case of `O=C(COC(=O)Cn1cnc2ccccc2c1=O)NCC12CC3CC(CC(C3)C1)C2`, the GFP response vs DMSO is 101% (inactive).

On to `CCOc1cc(CN2CCCC(CO)(Cc3ccc(F)cc3F)C2)ccc1OC` (centres undefined), for which the GFP response vs DMSO was 98% (inactive).

Consider `CSCCC(NS(=O)(=O)c1ccc(C)cc1)C(=O)N1CCCC1` (centres undefined), for which the GFP response vs DMSO is 90.1% (inactive).

As for `CC(C)Oc1ccc(CCc2n[nH]c(=S)n2Cc2ccccc2)cc1`, the GFP response vs DMSO was 98.5% (inactive).

Regarding `CC(=O)NS(=O)(=O)c1ccc2c(c1)Cc1cc(S(=O)(=O)NC(C)=O)ccc1-2`, the GFP response vs DMSO was 99.9% (inactive).

As for `O=C(Nc1ccc(Cl)cc1)c1cc2nc(C3CC3)cc(C(F)(F)F)n2n1`, the GFP response vs DMSO was 115% (inactive).

In the case of `CN(CC(=O)Nc1ccc(C(N)=O)cc1)S(=O)(=O)c1ccc2c(c1)OCCO2`, the GFP response vs DMSO was 110% (inactive).

As to `O=C(COC(=O)C12CC3CC(CC(O)(C3)C1)C2)NC12CC3CC(CC(C3)C1)C2`, the GFP response vs DMSO is 88.4% (inactive).

On to `CCc1ccc2[nH]c(=O)c(Cc3ccccc3)c(O)c2c1`, for which the GFP response vs DMSO was 105% (inactive).

Turning to `COc1cc([N+](=O)[O-])cc([N+](=O)[O-])c1NC(=O)N1CCOCC1`, the GFP response vs DMSO was 110% (inactive).

For the compound `CCn1c(/C=C/c2ccc([N+](=O)[O-])o2)nc2ccccc2c1=O`, the GFP response vs DMSO was 210% (active).
